Measured values as given in PubChem BioAssay (NCI).
Compounds without any hit were thinned out: in the full panel of roughly 83,000, 20% have a hit.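 Each cell line was grown in a 96-well plate and treated with one concentration of compound for 48 hours. Values below 10 were considered active.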 Unmarked numbers belong to inactive results. Active and inactive are the calls of the source.

Test system: UACC-257 melanoma
Test: NCI-60 one-dose screen, 48 h (100 = growth as untreated, 0 = no growth, -100 = all killed)
Settings: 10 µM

Compared with `COc1ccc(-c2nn(-c3cccc(NC(=O)c4ccc(N5CCOCC5)c(C(F)(F)F)c4)c3)cc2-c2ccncc2)cc1Cl`, `COc1cc2cc3c(nc2cc1OC)CCN3Cc1ccc(NC(=O)Nc2ccc(F)cc2F)cc1` is higher in growth: 67.8% for the first, 77.3% for the second.

First: CN1CC[C@@H](c2c(O)cc(O)c3c(=O)cc(-c4ccccc4Cl)oc23)[C@@H](O)C1
Second: O=C(N/N=C/c1cc2ccccc2c2ccccc12)c1cc(O)c(O)c(O)c1
The growth of the first is lower: 15.5% for the first, 75.3% for the second.

Going from `Nc1nc(-c2ccccc2Cl)cc(-c2ccc(Cl)cc2Cl)n1` to `Cc1cc(=O)n2nnc3c4ccccc4ccc3n12`, the growth falls from 93% to 81.1%.

Compared with `Cc1[nH]nc2c1C(c1cnn(C)c1)C(C#N)=C(N)O2` (stereo not drawn), `Cc1ccc(N=Nc2c(N)nc(N)[nH]c2=O)cc1C` is higher in growth: 98.3% for the first, 107% for the second.

Going from `CCCCCCCCCCCCCCCC(=O)OC1[C@@H](OC(=O)CCCCCCCCCCCCCCC)[C@@H](C(=O)N[C@@H](CCCCN)C(=O)OC)O[C@H]1n1cnc2c(=O)[nH]c(NC(=O)C(C)C)nc21` (stereo partly drawn) to `CCCCCCN1CCN(Cc2ccc(N(CC)CC)cc2)C(=O)C1=O`, the growth falls from 90.1% to 33.7%.

Compared with `CN(Cc1ccccc1)Cc1ccc([N+](=O)[O-])cc1I`, `c1ccc([I+]c2ccccc2)cc1` is lower in growth: 103% for the first, 78.6% for the second.

First: COc1ccc(-c2nsc3c2NC(=O)CC3c2ccc(F)cc2)cc1 (stereo not drawn)
Second: O=C1/C(=C\c2ccc(F)cc2)CN(C(=O)c2ccc([N+](=O)[O-])cc2)C/C1=C\c1ccc(F)cc1
The growth of the first is lower: 58.3% for the first, 67% for the second.

First: COc1ccc(N2C(=O)C3c4[nH]c5ccc(OCc6ccccc6)cc5c4C4CCC(C(C)C)CC4C3C2=O)cc1 (stereo not drawn)
Second: C#Cc1ccc(-n2c(/C=C/c3ccc(O)c(OC)c3)nc3ncccc3c2=O)cc1
The growth of the first is higher: 96.1% for the first, 87.8% for the second.

Going from `CCOC(=O)N1C/C(=C/c2ccc(Cl)cc2)C(=O)/C(=C/c2ccc(Cl)cc2)C1` to `O=C(CCCCC(=O)Nc1ccc2c(c1)/C(=C/c1ccc[nH]1)C(=O)N2)NO`, the growth falls from 94.2% to 70.6%.

First: O=C1Nc2ccccc2C1=NC1CCCCC1
Second: Nc1c(C(=O)Nc2ccccc2)sc2nc3c(cc12)CCCC3
The growth of the first is higher: 100% for the first, 59.2% for the second.

Going from `O=C(N/N=C\c1cc(Cl)ccc1[N+](=O)[O-])c1ccco1` to `COc1ccc([N+](=O)[O-])c(C(=O)O)c1`, the growth rises from 95% to 110%.

Going from `Cc1c(Cl)cccc1NC(=O)c1sc2nc3c(cc2c1N)C(=O)CCC3` to `Nc1c(C(=O)Nc2cccc(F)c2)sc2nc3c(cc12)C(=O)CCC3`, the growth rises from 48.1% to 57.3%.

First: O=C(O)c1ccc(P(=O)(O)O)c([N+](=O)[O-])c1
Second: CCOCC(=O)C(C#N)c1ccc(Cl)c(Cl)c1 (stereo not drawn)
The growth of the first is higher: 92.2% for the first, 92% for the second.

First: CN(C)C=Nc1cc(Cl)ccc1Cl
Second: COc1ccc(S(=O)(=O)Nc2c(/C=C\c3cc(OC)c(OC)c(OC)c3)ccc(OC)c2O)cc1
The growth of the first is higher: 90.2% for the first, 32.4% for the second.

First: Nc1c(C(=O)Nc2cccc(Br)c2)sc2nc3c(cc12)C(O)CCC3 (stereo not drawn)
Second: COc1cc(OC)cc(-c2cncn2-c2ccc(-c3nc4cc(OC)cc(OC)c4s3)cc2)c1
The growth of the first is lower: 64.7% for the first, 82.4% for the second.

Going from `CC[C@H](C)C(=O)O[C@H]1CCC=C2C=C[C@H](C)C(CCC3C[C@@H](O)CC(=O)O3)[C@H]21` (stereo partly drawn) to `CCOC(=O)C1(CC(C)C)CCOC1=O` (stereo not drawn), the growth rises from 75.2% to 97.7%.

Compared with `CC1=C(N2CCOCC2)C(N2CCOCC2)=C(C)C(=O)C1=O`, `COc1cc(C(=O)N2CCN(c3ccccc3OC)CC2)c(N)cc1OCCCN1CCN(c2ccccc2OC)CC1` is higher in growth: 91.5% for the first, 104% for the second.

`O=C1c2ccc3c4c(ccc(c24)C(=O)N1CCNCc1ccccc1)C(=O)N(CCNCc1ccccc1)C3=O` showed a growth of 95.8%.

With `CC(C)N(CCNc1nc(C(Cl)(Cl)Cl)nc2cc(Cl)ccc12)C(C)C` the growth was -64.7% (active).
With `COc1ccc(-c2nn(-c3cccc(NC(=O)Nc4cc(C(F)(F)F)cc(C(F)(F)F)c4)c3)cc2-c2ccncc2)cc1Cl` the growth was -31% (active).
`O=C1N=NC2=C1c1c3ccccc3c(O)n1CC2` was tested, and the growth was 8.27% (active).
For `O=C(Nc1nc2ccccc2s1)Nc1ccc([N+](=O)[O-])cc1Cl`, the growth was -10.6% (active).

Test system: M14 melanoma
Test: as above
Settings: 10 µM

Compared with `COc1ccc(-c2nn(-c3cccc(NC(=O)c4ccc(N5CCOCC5)c(C(F)(F)F)c4)c3)cc2-c2ccncc2)cc1Cl`, `COc1cc2cc3c(nc2cc1OC)CCN3Cc1ccc(NC(=O)Nc2ccc(F)cc2F)cc1` is higher in growth: 65% for the first, 81.8% for the second.

Going from `Nc1nc(-c2ccccc2Cl)cc(-c2ccc(Cl)cc2Cl)n1` to `O=C(Nc1nc2ccccc2s1)Nc1ccc([N+](=O)[O-])cc1Cl`, the growth rises from 53.5% to 79.7%.

First: Cc1[nH]nc2c1C(c1cnn(C)c1)C(C#N)=C(N)O2 (stereo not drawn)
Second: Cc1ccc(N=Nc2c(N)nc(N)[nH]c2=O)cc1C
The growth of the first is higher: 100% for the first, 97.2% for the second.

Compared with `O=C(N/N=C/c1cc2ccccc2c2ccccc12)c1cc(O)c(O)c(O)c1`, `O=C(N/N=C\c1cc(Cl)ccc1[N+](=O)[O-])c1ccco1` is higher in growth: 61% for the first, 108% for the second.

Going from `CCCCCCCCCCCCCCCC(=O)OC1[C@@H](OC(=O)CCCCCCCCCCCCCCC)[C@@H](C(=O)N[C@@H](CCCCN)C(=O)OC)O[C@H]1n1cnc2c(=O)[nH]c(NC(=O)C(C)C)nc21` (stereo partly drawn) to `CC[C@H](C)C(=O)O[C@H]1CCC=C2C=C[C@H](C)C(CCC3C[C@@H](O)CC(=O)O3)[C@H]21` (stereo partly drawn), the growth falls from 93.7% to 61.7%.

First: Cc1cc(=O)n2nnc3c4ccccc4ccc3n12
Second: O=C1N=NC2=C1c1c3ccccc3c(O)n1CC2
The growth of the first is lower: 92.4% for the first, 93.2% for the second.

First: CN(Cc1ccccc1)Cc1ccc([N+](=O)[O-])cc1I
Second: c1ccc([I+]c2ccccc2)cc1
The growth of the first is higher: 102% for the first, 72.5% for the second.

First: COc1ccc(-c2nsc3c2NC(=O)CC3c2ccc(F)cc2)cc1 (stereo not drawn)
Second: COc1ccc(N2C(=O)C3c4[nH]c5ccc(OCc6ccccc6)cc5c4C4CCC(C(C)C)CC4C3C2=O)cc1 (stereo not drawn)
The growth of the first is lower: 24% for the first, 124% for the second.

First: C#Cc1ccc(-n2c(/C=C/c3ccc(O)c(OC)c3)nc3ncccc3c2=O)cc1
Second: COc1cc(OC)cc(-c2cncn2-c2ccc(-c3nc4cc(OC)cc(OC)c4s3)cc2)c1
The growth of the first is higher: 101% for the first, 38.8% for the second.

Going from `CCOC(=O)N1C/C(=C/c2ccc(Cl)cc2)C(=O)/C(=C/c2ccc(Cl)cc2)C1` to `O=C(CCCCC(=O)Nc1ccc2c(c1)/C(=C/c1ccc[nH]1)C(=O)N2)NO`, the growth rises from 57.1% to 58.6%.

First: O=C1Nc2ccccc2C1=NC1CCCCC1
Second: Nc1c(C(=O)Nc2ccccc2)sc2nc3c(cc12)CCCC3
The growth of the first is higher: 106% for the first, 22.7% for the second.

Compared with `O=C(O)c1ccc(P(=O)(O)O)c([N+](=O)[O-])c1`, `COc1ccc([N+](=O)[O-])c(C(=O)O)c1` is lower in growth: 114% for the first, 100% for the second.

Going from `Nc1c(C(=O)Nc2cccc(F)c2)sc2nc3c(cc12)C(=O)CCC3` to `Nc1c(C(=O)Nc2cccc(Br)c2)sc2nc3c(cc12)C(O)CCC3` (stereo not drawn), the growth falls from 15.3% to 12.8%.

Compared with `CN(C)C=Nc1cc(Cl)ccc1Cl`, `CCOCC(=O)C(C#N)c1ccc(Cl)c(Cl)c1` (stereo not drawn) is higher in growth: 107% for the first, 113% for the second.

Going from `CCOC(=O)C1(CC(C)C)CCOC1=O` (stereo not drawn) to `CC1=C(N2CCOCC2)C(N2CCOCC2)=C(C)C(=O)C1=O`, the growth falls from 106% to 103%.

Compound `COc1cc(C(=O)N2CCN(c3ccccc3OC)CC2)c(N)cc1OCCCN1CCN(c2ccccc2OC)CC1` has a growth of 85.2%.

For `CN1CC[C@@H](c2c(O)cc(O)c3c(=O)cc(-c4ccccc4Cl)oc23)[C@@H](O)C1`, the growth was -58.9% (active).
With `CCCCCCN1CCN(Cc2ccc(N(CC)CC)cc2)C(=O)C1=O` the growth was 9.15% (active).
`CC(C)N(CCNc1nc(C(Cl)(Cl)Cl)nc2cc(Cl)ccc12)C(C)C` was tested, and the growth was -68.7% (active).
In the case of `COc1ccc(-c2nn(-c3cccc(NC(=O)Nc4cc(C(F)(F)F)cc(C(F)(F)F)c4)c3)cc2-c2ccncc2)cc1Cl`, the growth is reported as -34.1% (active).
For `Cc1c(Cl)cccc1NC(=O)c1sc2nc3c(cc2c1N)C(=O)CCC3`, the growth was 3.72% (active).
For `O=C1/C(=C\c2ccc(F)cc2)CN(C(=O)c2ccc([N+](=O)[O-])cc2)C/C1=C\c1ccc(F)cc1`, the growth was 2.02% (active).
In the case of `COc1ccc(S(=O)(=O)Nc2c(/C=C\c3cc(OC)c(OC)c(OC)c3)ccc(OC)c2O)cc1`, the growth is reported as 2.65% (active).
For `O=C1c2ccc3c4c(ccc(c24)C(=O)N1CCNCc1ccccc1)C(=O)N(CCNCc1ccccc1)C3=O`, the growth was -62.3% (active).
